The text below walks through data of PubChem BioAssay (EPA / NIEHS).

Calls of active or inactive are those of the source. The calls were made as follows: active = hit-call score of the fitted dose curve at least 0.9, where 1 is the maximum; inactive = score below 0.9.

Conditions in all cases: mRNA level, 48 h; actives raise or lower the signal
Read-out in assay [1]: Cytochrome P450 7A1 (Homo sapiens) (UniProt P22680)
In words: LTEA_HepaRG_CYP7A1: Life Technologies and Expression Analysis (LTEA) Assay for Cytochrome P450 7A1 (CYP7A1) using HepaRG (AID 2283496). Put shortly:
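HepaRG cells plated 48 h, then switched to serum-free induction medium and exposed in duplicate for 48 h to 8-point half-log series from 100 uM in 0.5% DMSO. CYP7A1 mRNA by qRT-PCR (TaqMan), normalized to ACTB/GAPDH/POLR2A; bidirectional fit versus DMSO.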

Read-out in assay [2]: Glutathione S-Transferase (GSTA2), GSTA2 (gene 2939)
In words: LTEA_HepaRG_GSTA2: Life Technologies and Expression Analysis (LTEA) Assay for Glutathione S-Transferase (GSTA2) using HepaRG (AID 2283497). An outline of the steps: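 Human HepaRG cells, plated 48 h, then exposed in serum-free induction medium for 48 h to eight half-log concentrations up to 100 uM in 0.5% DMSO, duplicate. GSTA2 mRNA by qRT-PCR, normalized to ACTB/GAPDH/POLR2A; bidirectional fit versus DMSO.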

Read-out in assay [3]: Glutamate-cysteine ligase catalytic (GCLC), GCLC (gene 2729)
In words: LTEA_HepaRG_GCLC: Life Technologies and Expression Analysis (LTEA) Assay for Glutamate-cysteine ligase catalytic (GCLC) using HepaRG (AID 2283498). Put shortly: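 Differentiated human HepaRG cells, plated 48 h then switched to serum-free induction medium, were exposed in duplicate for 48 h to 8 half-log concentrations topping at 100 uM in 0.5% DMSO. GCLC mRNA was quantified by qRT-PCR against ACTB, GAPDH and POLR2A.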

Read-out in assay [4]: growth arrest and DNA damage 45 (GADD45G), GADD45G (gene 10912)
Nature of the assay: LTEA_HepaRG_GADD45G: Life Technologies and Expression Analysis (LTEA) Assay for growth arrest and DNA damage 45 (GADD45G) using HepaRG (AID 2283499). An outline of the steps: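 Differentiated human HepaRG cells in serum-free induction medium were exposed for 48 h to 8 half-log concentrations up to 100 uM in 0.5% DMSO, in duplicate. GADD45G mRNA was measured by TaqMan qRT-PCR, normalised to ACTB, GAPDH and POLR2A, and fitted bidirectionally against DMSO.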

Read-out in assay [5]: Glutamate-cysteine ligase regulatory (GCLM), GCLM (gene 2730)
In words: LTEA_HepaRG_GCLM: Life Technologies and Expression Analysis (LTEA) Assay for Glutamate-cysteine ligase regulatory (GCLM) using HepaRG (AID 2283500). Put shortly: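 Differentiated HepaRG cells exposed 48 h in serum-free induction medium to eight half-log concentrations up to 100 uM (0.5% DMSO). GCLM mRNA by TaqMan qRT-PCR, normalized to ACTB, GAPDH and POLR2A; bidirectional fit versus DMSO.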

Read-out in assay [6]: Heat shock 70 kDa protein 1 (HSPA1A), gene 3303
In words: LTEA_HepaRG_HSPA1A: Life Technologies and Expression Analysis (LTEA) Assay for Heat shock 70 kDa protein 1 (HSPA1A) using HepaRG (AID 2283502). Put shortly: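 Human HepaRG cells in serum-free induction medium were exposed in duplicate for 48 h to 8 half-log concentrations, highest 100 uM, in 0.5% DMSO. HSPA1A mRNA read by TaqMan qRT-PCR, normalized to ACTB, GAPDH, POLR2A, fitted bidirectionally against DMSO.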

Read-out in assay [7]: Hypoxia-inducible factor 1-alpha (Homo sapiens) (UniProt Q16665)
Nature of the assay: LTEA_HepaRG_HIF1A: Life Technologies and Expression Analysis (LTEA) Assay for Hypoxia-inducible factor 1 (HIF1A) Trancription factor using HepaRG (AID 2283503). An outline of the steps:
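Differentiated HepaRG cells in serum-free induction medium exposed 48 h, in duplicate, to 8-point half-log series from 100 uM in 0.5% DMSO. HIF1A mRNA measured by TaqMan qRT-PCR, normalized to ACTB/GAPDH/POLR2A, fitted bidirectionally versus DMSO.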

Read-out in assay [8]: 3-Hydroxy-3-Methylglutaryl-CoA Synthase 2 (HMGCS2), HMGCS2 (gene 3158)
In words: LTEA_HepaRG_HMGCS2: Life Technologies and Expression Analysis (LTEA) Assay for 3-Hydroxy-3-Methylglutaryl-CoA Synthase 2 (HMGCS2) using HepaRG (AID 2283504). An outline of the steps: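 Differentiated human HepaRG cells were exposed in duplicate for 48 h in serum-free induction medium to eight concentrations (top 100 uM, half-log steps, 0.5% DMSO). HMGCS2 mRNA was quantified by TaqMan qRT-PCR, normalised to ACTB, GAPDH and POLR2A, then fitted bidirectionally against DMSO.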

Read-out in the next assay: HGF (gene 3082)
In words: LTEA_HepaRG_HGF: Life Technologies and Expression Analysis (LTEA) Assay for Hepatocyte Growth Facto (HGF) using HepaRG (AID 2283505). Put shortly:
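Differentiated human HepaRG cells in serum-free induction medium were exposed in duplicate for 48 h to eight concentrations (top 100 uM, half-log steps, 0.5% DMSO). HGF mRNA was quantified by qRT-PCR, normalized to ACTB, GAPDH and POLR2A.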

Read-out in assay [9]: Insulin Like Growth Factor 1 (IGF1), IGF1 (gene 3479)
In words: LTEA_HepaRG_IGF1: Life Technologies and Expression Analysis (LTEA) Assay for Insulin Like Growth Factor 1 (IGF1) using HepaRG (AID 2283506). Put shortly: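 Differentiated HepaRG cells in serum-free induction medium, exposed 48 h in duplicate to 8 half-log concentrations up to 100 uM in 0.5% DMSO. IGF1 mRNA by Fluidigm qRT-PCR, normalised to ACTB, GAPDH and POLR2A.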

Read-out in assay [10]: Intercellular Adhesion Molecule 1 (ICAM1), ICAM1 (gene 3383)
Nature of the assay: LTEA_HepaRG_ICAM1: Life Technologies and Expression Analysis (LTEA) Assay for Intercellular Adhesion Molecule 1 (ICAM1) using HepaRG (AID 2283507). An outline of the steps: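 Differentiated HepaRG cells in serum-free induction medium were exposed in duplicate for 48 h to eight half-log concentrations up to 100 uM in 0.5% DMSO. Transcript levels were measured by qRT-PCR normalized to ACTB, GAPDH and POLR2A; bidirectional fits relative to DMSO.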

Read-out in assay [11]: Insulin-like growth factor-binding protein 1 (IGFBP1), IGFBP1 (gene 3484)
In words: LTEA_HepaRG_IGFBP1: Life Technologies and Expression Analysis (LTEA) Assay for Insulin-like growth factor-binding protein 1 (IGFBP1) using HepaRG (AID 2283508). An outline of the steps: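 Differentiated human HepaRG cells in serum-free induction medium were exposed in duplicate for 48 h to eight concentrations, top 100 uM with half-log dilutions, in 0.5% DMSO. Transcript levels came from qRT-PCR normalised to ACTB, GAPDH and POLR2A, fitted bidirectionally against DMSO.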

Read-out in assay [12]: Interleukin 6 (IL6), IL6 (gene 3569)
Nature of the assay: LTEA_HepaRG_IL6: Life Technologies and Expression Analysis (LTEA) Assay for Interleukin 6 (IL6) using HepaRG (AID 2283509). An outline of the steps:
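Differentiated human HepaRG cells, plated 48 h then switched to serum-free induction medium, were exposed in duplicate for 48 h to eight half-log concentrations up to 100 uM in 0.5% DMSO. IL6 mRNA measured by qRT-PCR, normalized to ACTB/GAPDH/POLR2A.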

Read-out in assay [13]: Interleukin 6 Receptor (IL6R), IL6R (gene 3570)
Nature of the assay: LTEA_HepaRG_IL6R: Life Technologies and Expression Analysis (LTEA) Assay for Interleukin 6 Receptor (IL6R) using HepaRG (AID 2283510). An outline of the steps: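 Differentiated HepaRG cells, plated 48 h, then exposed in duplicate for 48 h in serum-free induction medium to 8 half-log concentrations (top 100 uM, 0.5% DMSO). IL6R mRNA measured by TaqMan qRT-PCR, normalized to ACTB/GAPDH/POLR2A; bidirectional fit vs DMSO.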

Read-out in assay [14]: Potassium channel subfamily K member 1 (KCNK1), KCNK1 (gene 3775)
Nature of the assay: LTEA_HepaRG_KCNK1: Life Technologies and Expression Analysis (LTEA) Assay for Potassium channel subfamily K member 1 (KCNK1) using HepaRG (AID 2283511). Put shortly: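 Differentiated human HepaRG cells in serum-free induction medium were exposed in duplicate for 48 h to 8 half-log concentrations up to 100 uM in 0.5% DMSO. KCNK1 mRNA was measured by TaqMan qRT-PCR, normalized to ACTB, GAPDH and POLR2A, and fitted bidirectionally versus DMSO.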

Read-out in assay [15]: Keratin 19 (KRT19), KRT19 (gene 3880)
Nature of the assay: LTEA_HepaRG_KRT19: Life Technologies and Expression Analysis (LTEA) Assay for Keratin 19 (KRT19) using HepaRG (AID 2283512). Put shortly:
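Differentiated human HepaRG cells, plated 48 h, were exposed in duplicate for 48 h in serum-free induction medium to eight half-log concentrations up to 100 uM in 0.5% DMSO. KRT19 mRNA was quantified by qRT-PCR, normalized to ACTB, GAPDH and POLR2A, and fitted bidirectionally versus DMSO.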

Read-out in assay [16]: JUN Transcription Factor, JUN (gene 3725)
Nature of the assay: LTEA_HepaRG_JUN: Life Technologies and Expression Analysis (LTEA) Assay for JUN Transcription Factor using HepaRG (AID 2283513). Put shortly:
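HepaRG cells, 48 h post-plating, exposed 48 h in serum-free induction medium to 8-point half-log series (top 100 uM, 0.5% DMSO), duplicate; mRNA by qRT-PCR (TaqMan, Fluidigm), normalized to ACTB/GAPDH/POLR2A; bidirectional fit vs DMSO.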

Read-out in assay [17]: Lipase C (LIPC), LIPC (gene 3990)
Nature of the assay: LTEA_HepaRG_LIPC: Life Technologies and Expression Analysis (LTEA) Assay for Lipase C (LIPC) using HepaRG (AID 2283514). Put shortly:
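Differentiated human HepaRG cells in serum-free induction medium were exposed in duplicate for 48 h to eight concentrations (top 100 uM, half-log steps, 0.5% DMSO). LIPC mRNA was quantified by TaqMan qRT-PCR, normalized to ACTB, GAPDH and POLR2A, with bidirectional fitting versus DMSO.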

Read-out in assay [18]: Lipoprotein lipase (LPL), LPL (gene 4023)
Nature of the assay: LTEA_HepaRG_LPL: Life Technologies and Expression Analysis (LTEA) Assay for Lipoprotein lipase (LPL) using HepaRG (AID 2283515). Put shortly:
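Differentiated human HepaRG cells in serum-free induction medium were exposed in duplicate for 48 h to eight half-log concentrations (top 100 uM) in 0.5% DMSO. LPL mRNA was quantified by TaqMan qRT-PCR, normalized to ACTB, GAPDH and POLR2A.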

Read-out in assay [19]: Glutathione S-transferase M3 (GSTM3), GSTM3 (gene 2947)
In words: LTEA_HepaRG_GSTM3: Life Technologies and Expression Analysis (LTEA) Assay for Glutathione S-transferase M3 (GSTM3) using HepaRG (AID 2283501). An outline of the steps: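 Differentiated HepaRG cells in serum-free induction medium were exposed in duplicate for 48 h to 8 half-log concentrations up to 100 uM in 0.5% DMSO. GSTM3 mRNA was measured by TaqMan qRT-PCR, normalized to ACTB/GAPDH/POLR2A, and fitted bidirectionally versus DMSO.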

Chain of Hypoxia-inducible factor 1-alpha (Homo sapiens) (Q16665 whole entry, looked up): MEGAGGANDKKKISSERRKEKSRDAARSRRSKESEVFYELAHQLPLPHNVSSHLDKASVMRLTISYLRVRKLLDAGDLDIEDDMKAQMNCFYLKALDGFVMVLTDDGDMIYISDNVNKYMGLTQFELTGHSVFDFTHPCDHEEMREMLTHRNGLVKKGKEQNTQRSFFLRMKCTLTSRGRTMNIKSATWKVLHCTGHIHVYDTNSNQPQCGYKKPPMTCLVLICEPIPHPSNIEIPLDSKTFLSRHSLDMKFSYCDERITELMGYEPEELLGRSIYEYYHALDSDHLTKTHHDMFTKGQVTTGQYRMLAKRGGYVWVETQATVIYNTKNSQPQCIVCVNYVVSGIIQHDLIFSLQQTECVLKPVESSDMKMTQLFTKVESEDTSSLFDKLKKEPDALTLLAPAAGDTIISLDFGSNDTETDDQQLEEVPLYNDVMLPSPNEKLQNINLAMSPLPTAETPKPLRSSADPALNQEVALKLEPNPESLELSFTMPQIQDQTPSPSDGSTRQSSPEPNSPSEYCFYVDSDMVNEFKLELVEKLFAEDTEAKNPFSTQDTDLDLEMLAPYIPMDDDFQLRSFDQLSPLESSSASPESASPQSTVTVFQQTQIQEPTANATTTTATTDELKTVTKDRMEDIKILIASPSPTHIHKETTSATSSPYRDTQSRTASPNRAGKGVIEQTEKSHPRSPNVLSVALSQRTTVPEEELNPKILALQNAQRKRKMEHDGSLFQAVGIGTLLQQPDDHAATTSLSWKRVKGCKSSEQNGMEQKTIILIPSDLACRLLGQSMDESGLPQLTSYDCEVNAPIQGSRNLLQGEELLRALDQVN

Consider `CCOC(=O)COc1cc(-c2nn(C)c(OC(F)F)c2Cl)c(F)cc1Cl`, for which the result in assay [1], in [2], in [3], in [4], in [5] and in [6] was inactive. The molecule was classed as inactive (in assay [7]; in assay [8]; with HGF (gene 3082); in assay [9]; in [10]; in assay [11]). Besides, the molecule was called inactive in [12], in [13], in assay [14], in [15], in [16] and in [17]. The result in assay [18] was inactive.
As for `CNC(=O)ON=C(SC)C(=O)N(C)C`, the call in assay [1], in assay [2], in assay [3], in assay [4], in assay [5] and in assay [19] was inactive. Moreover, the result (in assay [6]; in assay [7]; in assay [8]; with HGF (gene 3082); in assay [9]; in assay [10]) was inactive. Further, the molecule was called inactive in [11], in [12], in assay [13], in [14], in [15] and in assay [16]. Moreover, in assay [17], the call was inactive. The AC50 in assay [18] is 0.289 µM (active).
For `CC(C)=CC1C(C(=O)OCN2C(=O)C3=C(CCCC3)C2=O)C1(C)C` (stereo not drawn), the outcome in assay [1], in assay [2], in assay [3], in assay [4], in assay [5] and in assay [6] was inactive. In addition, the outcome (in assay [7]; in assay [8]; with HGF (gene 3082); in assay [9]; in [10]; in assay [11]) was inactive. The call in [12], in [13], in assay [14], in [15], in [16] and in [17] was inactive. Besides, the molecule was classed as inactive in assay [18].
